Records with an inconclusive call do not appear. Activity calls are given as the source filed them. Unless noted, calls follow the shape of the dose curve; as a rule, active = well fitted curve in the direction sought with a large enough effect; inconclusive = small, poorly fitted or top-dose-only effect, or another doubt; inactive = no such curve, though single readings can be large; an effect the other way counts as inactive or inconclusive.
Legend:
[1] = NCATS anti-infectives library activity on the primary C. elegans qHTS viability assay (AID 1745855; calls by dose curve; also: potency is read from the fitted curve at half-maximal effect)
In short: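 Titration-based screen in worms: eggs hatched overnight in M9, L1 larvae fed TOP10 capsules in S medium with compound, incubated 21 °C for 7 days; fluorescent objects gated by size and intensity at days 0, 3 and 7.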

[2] = molecular target: Glutathione peroxidase 1 (Homo sapiens) (UniProt P07203); assay: Primary qHTS Assay for Inhibitors of Recombinant Selenoprotein Glutathione Peroxidase 1 (GPX1) (AID 1845191); also: nearly all actives have a fitted effect of over 65% in size; also: potency is read from the fitted curve at half-maximal effect
In short: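 NADPH consumption tracked by fluorescence at 340/450 nm between t=0 and t=15 min, room temperature. Final mix: 10 nM GPX1, 100 nM glutathione reductase, 1 mM GSH, 0.5 mM NADPH, 0.5 mM cumene hydroperoxide, 0.01% BSA; 30 min compound–enzyme preincubation.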

[3] = molecular target: Phospholipid hydroperoxide glutathione peroxidase GPX4 (Homo sapiens) (UniProt P36969); assay: Primary qHTS Assay for Inhibitors of Recombinant Selenoprotein Glutathione Peroxidase 4 (GPX4) (AID 1845192); also: nearly all actives have a fitted effect of over 65% in size
In short: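 NADPH consumption followed by fluorescence at 340/450 nm, t=0 and after 15 min at room temperature. Reaction started with cumene hydroperoxide (0.5 mM final) after 30 min compound–GPX4 preincubation; final 200 nM GPX4, 100 nM GR, 1 mM GSH, 0.5 mM NADPH.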

[4] = molecular target: Luciferin 4-monooxygenase (Photinus pyralis) (UniProt P08659); assay: Primary firefly luciferase (FLuc) qHTS assay for identification of artifact compounds. (AID 1845220); also: nearly all actives have a fitted effect of over 60% in size
In short: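 Compounds sat 15 min at room temperature with 10 uM luciferin and 10 uM ATP (pH 7.6 Tris acetate). Firefly luciferase (10 nM final) was then added, and luminescence was read 5 min later. Data normalized to no-enzyme and DMSO controls were Hill-fitted.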

[5] = Primary fluorescence-based thiol-reactive (MSTI) qHTS assay for identification of artifact compounds. (AID 1845221);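 also: series mostly up to about 54 µM; thiol-reactive compounds lower the probe fluorescence signal; nearly all actives have a fitted effect of over 65% in size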
In short: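 MSTI probe at 4 uM final in 2% DMSO/PBS pH 7.4; compounds, 1 h at room temperature in dark. Fluorescence Ex/Em 525/598 nm, normalised to Acetyl-MSTI and MSTI, fitted to 4-parameter Hill.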

[6] = tested on: Nanoluciferase (engineered Oplophorus gracilirostris luciferase); assay: Primary Nanoluciferase (NLuc) qHTS assay for identification of artifact compounds. (AID 1845222); also: series mostly up to about 54 µM
In short: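 Luminescence from secreted NLuc (filtered, 1:55-diluted S16 cell medium) read 5 min after Nano-Glo substrate; compounds preincubated 15 min, RT. Hill fits of inhibition normalized to DMSO and no-enzyme.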

[7] = molecular target: Metallo-beta-lactamase type 2 (Klebsiella pneumoniae) (UniProt C7C422); assay: qHTS to identify inhibitors of the New Delhi Metallo-beta-lactamase (NDM): assay validation screen against the NCATS LOPAC Collection (AID 1794843); also: potency is read from the fitted curve at half-maximal effect
In short: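 Enzyme 2 nM final, 50 mM HEPES pH 7.0, 1 uM ZnSO4, 0.01% Tween20; cpds in DMSO, preincub w/ enzyme; + nitrocefin (50 uM stock); A485 at plateau; no-enzyme column as blank.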

[8] = molecular target: Nuclear receptor subfamily 1 group I member 3 (Homo sapiens) (UniProt Q14994); assay: Primary qHTS for antagonist of constitutive androstane receptor (CAR) against the NCATS DSHEA and TCM libraries (AID 1794836);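 also: HepG2 cells stably expressing hCAR with CYP2B6 luciferase reporter stimulated by CITCO; series mostly up to about 40 µM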
In short: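 Antagonist mode: CAR reporter luminescence (ONE-Glo) in HepG2-CYP2B6-hCAR cells stimulated with 48 uM CITCO (final) over 24 h at 37 C, compounds titrated; viability read first by CellTiter-Fluor fluorescence.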

[9] = Viability counterscreen for antagonist of constitutive androstane receptor (CAR) against the NCATS DSHEA and TCM libraries (AID 1794837);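 also: compound exposure lasted 24 h before viability reading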
In short: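 Counterscreen performed in a 1536-well qHTS format using HepG2-CYP2B6-hCAR cells; samples titrated in the presence of 48 uM CITCO, with viability measured fluorometrically (405/540 nm) after 24 h.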

[10] = Viability counterscreen for agonist of constitutive androstane receptor (CAR) against the NCATS DSHEA and TCM libraries (AID 1794838)
In short: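 Multiplexed counterscreen: after 24 h compound exposure with 0.75 uM PK11195, HepG2-CYP2B6-hCAR viability was quantified fluorimetrically (CellTiter-Fluor, 405/540 nm) prior to the ONE-Glo luciferase read.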

[11] = molecular target: Nuclear receptor subfamily 1 group I member 3 (Homo sapiens) (UniProt Q14994); assay: Primary qHTS for agonist of constitutive androstane receptor (CAR) against the NCATS DSHEA and TCM libraries (AID 1794839);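 also: HepG2 cells expressing human CAR with a CYP2B6 reporter plus PK11195 antagonist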
In short: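 Concentration–response screen in HepG2-CYP2B6-hCAR cells under 0.75 µM PK11195; 24 h exposure; luminescent reporter signal with multiplexed fluorescent viability.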

[12] = HepG2 viability counterscreen (readout 2: ATP content) against the NCATS DSHEA and TCM libraries (AID 1794840);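 also: HepG2 cells exposed to substances for about 24 h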
In short: (§1)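 After HepG2 cells attach for ~4 h, substances are added and incubated ~24 h at 37C, 5% CO2. GF-AFC fluorescence then CellTiter-Glo luminescence give protease and ATP readouts.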

[13] = HepG2 viability counterscreen (readout 1: protease activity) against the NCATS DSHEA and TCM libraries (AID 1794841);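 also: cells exposed to compounds for about 24 h before the protease read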
In short: as §1

[14] = molecular target: Cytochrome P450 3A4 (Homo sapiens) (UniProt P08684); assay: qHTS for inhibitors of CYP3A4 against the NCATS DSHEA and TCM libraries (AID 1919971);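 also: inhibition lowers luminescence from luciferin made by CYP3A4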
In short: (§2)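 Isoform-specific enzyme and substrate levels; enzyme-free wells as background. Reaction: 1x NADPH regenerating system, 30-45 min, room temperature, shielded from light; luminescent detection reagent added, 30 min.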

[15] = molecular target: Cytochrome P450 2D6 (Homo sapiens) (UniProt P10635); assay: qHTS for inhibitors of CYP2D6 against the NCATS DSHEA and TCM libraries (AID 1919972)
In short: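 qHTS, concentration–response format with most substances from 19.5 nM. CYP2D6 + pro-luciferin substrate, 15 min with compound, then 1x NADPH regen, 30–45 min RT dark. Glo detection 30 min, luminescence. Quinidine control.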

[16] = molecular target: Cytochrome P450 2C9 (Homo sapiens) (UniProt P11712); assay: qHTS for inhibitors of CYP2C9 against the NCATS DSHEA and TCM libraries (AID 1919973);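 also: luminogenic pro-luciferin CYP2C9 substrate turned into luciferin with NADPH regeneration; series mostly up to about 34 µM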
In short: as §2

[17] = KB-3-1 P-gp reporter qHTS against the NCATS DSHEA and TCM libraries (AID 1919975)
In short: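 Cell viability qHTS: 500 KB-3-1 cells/well, substances in titration, ~72 h, 37C; luminescent CellTiter-Glo read.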

[18] = molecular target: Cytochrome P450 1A2 (Homo sapiens) (UniProt P05177); assay: qHTS for inhibitors of CYPIA2 against the NCATS DSHEA and TCM libraries (AID 1919976);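 also: light from luciferin formed by CYP1A2 from a pro-luciferin substrate; series mostly up to about 37 µM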
In short: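 Furafylline served as the plate control. Compounds met CYP1A2 and pro-luciferin substrate 15 min before NADPH regeneration solution (1x) was added; after 30-45 min at RT, P450-Glo reagent was added for 30 min and luminescence was measured.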

[19] = Primary redox qHTS assay for identification of artifact compounds. (AID 1845223)
In short: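 Redox-cycling detection via DTT (250 uM final) oxidation coupled to Amplex Red (25 uM)/HRP (250 mU/mL) in HBSS. 15 min preincubation plus 30 min after DTT, room temperature. Ex/Em 525/598 nm; 4-parameter Hill fit against DMSO and 10 uM DA3003.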

[20] = molecular target: Cytochrome P450 2C19 (Homo sapiens) (UniProt P33261); assay: qHTS for inhibitors of CYP2C19 against the NCATS DSHEA and TCM libraries (AID 1919974);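 also: luminescence from luciferin released by CYP2C19 oxidation of a pro-luciferin substrate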; also: potency is read from the fitted curve at half-maximal effect
In short: as §2

Measured: Potency

Cytochrome P450 2C19 (Homo sapiens), sequence (P33261 whole entry, looked up): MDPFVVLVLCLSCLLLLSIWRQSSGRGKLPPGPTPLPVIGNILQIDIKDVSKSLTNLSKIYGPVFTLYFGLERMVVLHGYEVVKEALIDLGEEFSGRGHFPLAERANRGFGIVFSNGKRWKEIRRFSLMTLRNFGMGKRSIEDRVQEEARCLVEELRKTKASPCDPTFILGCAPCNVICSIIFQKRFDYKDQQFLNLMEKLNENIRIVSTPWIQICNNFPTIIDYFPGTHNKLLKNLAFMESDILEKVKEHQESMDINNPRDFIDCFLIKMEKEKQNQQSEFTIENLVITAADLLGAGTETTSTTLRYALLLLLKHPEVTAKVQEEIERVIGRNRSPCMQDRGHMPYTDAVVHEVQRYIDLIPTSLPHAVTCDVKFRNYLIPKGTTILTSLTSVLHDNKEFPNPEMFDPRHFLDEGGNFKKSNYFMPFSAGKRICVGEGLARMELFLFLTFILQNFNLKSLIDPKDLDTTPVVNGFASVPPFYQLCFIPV
Cytochrome P450 3A4 (Homo sapiens), sequence (P08684 whole entry, looked up, canonical isoform): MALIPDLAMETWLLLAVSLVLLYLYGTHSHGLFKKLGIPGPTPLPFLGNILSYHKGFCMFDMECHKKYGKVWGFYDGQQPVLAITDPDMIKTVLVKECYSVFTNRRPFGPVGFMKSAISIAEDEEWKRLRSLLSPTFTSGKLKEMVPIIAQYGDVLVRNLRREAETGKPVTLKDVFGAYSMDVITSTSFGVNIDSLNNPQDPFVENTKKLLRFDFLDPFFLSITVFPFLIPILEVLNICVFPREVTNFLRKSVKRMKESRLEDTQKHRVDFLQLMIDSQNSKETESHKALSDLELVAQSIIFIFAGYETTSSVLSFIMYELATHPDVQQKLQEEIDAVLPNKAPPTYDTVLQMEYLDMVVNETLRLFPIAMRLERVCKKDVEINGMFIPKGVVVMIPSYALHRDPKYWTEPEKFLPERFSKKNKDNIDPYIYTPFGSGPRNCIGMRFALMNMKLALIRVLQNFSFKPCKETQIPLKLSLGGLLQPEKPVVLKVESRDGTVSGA
Cytochrome P450 2C9 (Homo sapiens), sequence (P11712 whole entry, looked up): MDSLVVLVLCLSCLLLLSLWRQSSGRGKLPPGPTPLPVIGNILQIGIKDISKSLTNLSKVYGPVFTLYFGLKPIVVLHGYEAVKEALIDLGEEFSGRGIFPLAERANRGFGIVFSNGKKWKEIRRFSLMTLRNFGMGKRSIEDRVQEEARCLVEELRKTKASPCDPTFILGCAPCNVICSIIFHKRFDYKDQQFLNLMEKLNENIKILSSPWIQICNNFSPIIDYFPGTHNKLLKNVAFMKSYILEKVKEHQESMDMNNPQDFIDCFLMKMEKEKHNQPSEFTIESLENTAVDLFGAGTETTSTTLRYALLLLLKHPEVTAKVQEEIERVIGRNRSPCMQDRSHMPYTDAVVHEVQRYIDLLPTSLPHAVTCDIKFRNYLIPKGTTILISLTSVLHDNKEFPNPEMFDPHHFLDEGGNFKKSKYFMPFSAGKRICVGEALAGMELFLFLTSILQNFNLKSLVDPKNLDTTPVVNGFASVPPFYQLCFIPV
Cytochrome P450 2D6 (Homo sapiens), sequence (P10635 whole entry, looked up): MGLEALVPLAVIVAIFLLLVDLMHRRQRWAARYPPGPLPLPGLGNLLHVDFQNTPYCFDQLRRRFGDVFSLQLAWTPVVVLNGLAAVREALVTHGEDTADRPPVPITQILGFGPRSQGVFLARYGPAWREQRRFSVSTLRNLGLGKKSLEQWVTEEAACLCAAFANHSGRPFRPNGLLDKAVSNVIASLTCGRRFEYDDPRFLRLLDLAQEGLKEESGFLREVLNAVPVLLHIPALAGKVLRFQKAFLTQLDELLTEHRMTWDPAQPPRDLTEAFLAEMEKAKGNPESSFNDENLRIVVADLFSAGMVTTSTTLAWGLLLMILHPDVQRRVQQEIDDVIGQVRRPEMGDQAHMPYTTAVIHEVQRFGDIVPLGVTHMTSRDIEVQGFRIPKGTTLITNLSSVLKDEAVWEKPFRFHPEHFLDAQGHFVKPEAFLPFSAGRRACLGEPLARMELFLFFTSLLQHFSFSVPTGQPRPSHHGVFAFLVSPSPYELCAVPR
Phospholipid hydroperoxide glutathione peroxidase GPX4 (Homo sapiens), sequence (P36969 whole entry, looked up): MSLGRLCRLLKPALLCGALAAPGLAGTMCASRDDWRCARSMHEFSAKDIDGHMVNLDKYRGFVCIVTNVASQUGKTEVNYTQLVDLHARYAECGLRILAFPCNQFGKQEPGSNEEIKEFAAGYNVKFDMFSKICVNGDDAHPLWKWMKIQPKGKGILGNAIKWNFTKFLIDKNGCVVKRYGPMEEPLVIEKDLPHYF
Metallo-beta-lactamase type 2 (Klebsiella pneumoniae), sequence (C7C422 whole entry, looked up): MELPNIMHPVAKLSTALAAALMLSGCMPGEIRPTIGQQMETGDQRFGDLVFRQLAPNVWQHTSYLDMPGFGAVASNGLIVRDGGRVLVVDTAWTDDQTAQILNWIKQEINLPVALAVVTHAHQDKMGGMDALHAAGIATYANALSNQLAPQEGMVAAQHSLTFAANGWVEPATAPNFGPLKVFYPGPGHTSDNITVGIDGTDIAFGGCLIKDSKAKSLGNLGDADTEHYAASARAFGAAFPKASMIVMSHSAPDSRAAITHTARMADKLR
Nuclear receptor subfamily 1 group I member 3 (Homo sapiens), sequence (Q14994 whole entry, looked up): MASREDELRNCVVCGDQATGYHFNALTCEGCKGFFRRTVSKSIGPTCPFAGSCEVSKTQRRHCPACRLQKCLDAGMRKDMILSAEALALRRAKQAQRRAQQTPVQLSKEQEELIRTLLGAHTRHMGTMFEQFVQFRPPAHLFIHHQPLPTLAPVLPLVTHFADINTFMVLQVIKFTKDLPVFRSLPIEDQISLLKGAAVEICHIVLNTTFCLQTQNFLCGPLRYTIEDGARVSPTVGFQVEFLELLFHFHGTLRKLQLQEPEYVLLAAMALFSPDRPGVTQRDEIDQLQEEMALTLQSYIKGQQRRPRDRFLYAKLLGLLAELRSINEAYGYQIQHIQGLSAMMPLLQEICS
Glutathione peroxidase 1 (Homo sapiens), sequence (P07203 whole entry, looked up): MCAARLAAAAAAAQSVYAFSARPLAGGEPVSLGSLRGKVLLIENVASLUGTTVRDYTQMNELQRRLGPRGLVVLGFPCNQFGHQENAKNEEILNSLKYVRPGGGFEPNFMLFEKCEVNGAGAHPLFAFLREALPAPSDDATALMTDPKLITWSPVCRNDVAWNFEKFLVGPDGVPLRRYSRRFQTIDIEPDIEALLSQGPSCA
Cytochrome P450 1A2 (Homo sapiens), sequence (P05177 whole entry, looked up): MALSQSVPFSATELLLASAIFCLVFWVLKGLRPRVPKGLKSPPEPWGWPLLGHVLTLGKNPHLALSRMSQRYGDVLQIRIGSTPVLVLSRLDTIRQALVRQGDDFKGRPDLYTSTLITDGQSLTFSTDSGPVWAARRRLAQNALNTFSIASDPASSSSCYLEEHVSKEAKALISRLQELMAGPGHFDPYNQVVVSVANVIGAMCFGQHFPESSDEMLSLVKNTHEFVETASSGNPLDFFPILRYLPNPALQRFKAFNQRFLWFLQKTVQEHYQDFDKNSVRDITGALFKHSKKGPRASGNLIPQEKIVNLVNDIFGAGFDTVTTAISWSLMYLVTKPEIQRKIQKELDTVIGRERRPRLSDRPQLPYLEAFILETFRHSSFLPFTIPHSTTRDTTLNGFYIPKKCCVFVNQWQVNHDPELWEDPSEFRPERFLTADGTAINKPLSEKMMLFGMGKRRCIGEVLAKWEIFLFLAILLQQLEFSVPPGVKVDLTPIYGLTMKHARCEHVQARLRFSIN

O=C(O)c1ccnc2cc(C(OCCN3CCCCC3)c3ccccc3Cl)[nH]c12 (stereo not drawn)
inactive: [1] | [2] | [3] | [4] | [5] | [6]

c1ccc2c(N3CCNCC3)cccc2c1
inactive: [7] | [2] | [3]

O=C1C=CC(=O)C=C1
inactive: [7] | [2] | [3]

CC(C)(O)[C@@H]1C2OC(=O)[C@@H]1[C@]1(O)C[C@H]3O[C@]34C(=O)O[C@H]2[C@]14C (tested in a mixture with another compound)
inactive: [7] | [2] | [3]

COc1ccc2[nH]c3c(c2c1)CCNC3
inactive: [7] | [2] | [3]

C=CCN1CCC23c4c5ccc(O)c4O[C@H]2C(=O)CC[C@@]3(O)C1C5 (stereo partly drawn)
inactive: [7] | [2] | [3]

CN(N=O)c1ccc(O)c(O)c1
inactive: [2] | [3]
active: [7] 12.6 µM

CC(C)(C)c1o[nH]c(=O)c1CC(N)C(=O)O (stereo not drawn)
inactive: [7] | [2] | [3]

Clc1ccc(N2CC3CCC(C2)N3)nn1
inactive: [7] | [2] | [3]

N#C/C(=C/c1ccc(O)c(O)c1)C(N)=S
inactive: [7] | [3]
active: [2] 14.3 µM

NCCc1ccc(S(=O)(=O)F)cc1
inactive: [7] | [2] | [3]

CN1CCC(c2c[nH]c3ccc(O)cc23)CC1
inactive: [7] | [2] | [3]

CN1CCc2cccc(Cl)c2CC1
inactive: [7] | [2] | [3]

CO[C@H]1CC=C2CCN3CCC4=C(CC(=O)OC4)[C@]23C1
inactive: [7] | [2] | [3]

NCCc1c[nH]c2ccc(C(N)=O)cc12
inactive: [7] | [2] | [3]

CCOC(=O)c1ncn2c1[C@@H]1CCCN1C(=O)c1cc(OC)ccc1-2
inactive: [7] | [2] | [3]

CN(C(=O)Cc1ccc(Cl)c(Cl)c1)C(CN1CCCC1)c1cccc(OCC(=O)O)c1 (stereo not drawn)
inactive: [7] | [2] | [3]

O=C/C=C/c1ccccc1
inactive: [8] | [9] | [10] | [11] | [12] | [13] | [2] | [3] | [14] | [15] | [16] | [17] | [18]

C[C@H]1C2Cc3ccc(O)cc3[C@@]1(C)CCN2CC1CC1
inactive: [7] | [2] | [3]

NC(N)=Nc1ccc2[nH]c3c(c2c1)C[C@@]1(O)[C@H]2Cc4ccc(O)c5c4[C@@]1(CCN2CC1CC1)[C@H]3O5
inactive: [7] | [2] | [3]

O=c1c2ccccc2[se]n1-c1ccccc1
active: [1] 18.3 µM

CC(=O)NBr
inactive: [7] | [2] | [3]

C[C@@H]1O[C@@H](O[C@H]2C[C@@H](O)[C@]3(CO)[C@@H]4C(CC[C@]3(O)C2)[C@@]2(O)CC[C@H]([C@@H]3COC(=O)C3)[C@@]2(C)C[C@H]4O)[C@H](O)[C@H](O)[C@H]1O (stereo partly drawn)
inactive: [7] | [2] | [3]

COC1=CC(=O)O[C@@H](/C=C/c2ccccc2)C1
inactive: [12] | [13] | [2] | [3] | [4] | [5] | [6] | [19] | [14] | [16] | [17]
active: [20] 14.1 µM

NC(=O)CI
inactive: [7] | [2] | [3]

O=Cc1ccco1
active: [20] 6.31 µM
inactive: [12] | [13] | [15] | [17]

CCN1C[C@@]2(COC)C3[C@@H](OC)C4[C@@H]1C3([C@@H]1C[C@]3(O)[C@H](OC(=O)c5ccccc5)[C@@H]1[C@]4(OC(C)=O)[C@@H](O)[C@@H]3OC)[C@H](OC)C[C@H]2O
inactive: [7] | [2] | [3]

C[C@H](N)CN1CCc2ccc(Br)cc21
inactive: [7] | [2] | [3]

c1ccc2cc(CC3=NCCN3)ccc2c1
inactive: [7] | [2] | [3]

Cc1[nH]c2ccc(O)cc2c1CCN
inactive: [7] | [2] | [3]

CCCN1CCc2cc(O)cc3c2[C@H]1Cc1ccc(O)c(O)c1-3
inactive: [7] | [2] | [3]

CNC(C)C(O)c1ccc(O)cc1 (stereo not drawn)
inactive: [8] | [9] | [10] | [11] | [12] | [13] | [14] | [15] | [16] | [20] | [17] | [18]

CC(=O)OCC1=C(C(=O)O)N2C(=O)[C@@H](NC(=O)CCC[C@@H](N)C(=O)O)[C@H]2SC1
inactive: [7] | [2] | [3]

C[C@]12Cc3cn4c(nc3C=C1CCC1C2CC[C@@]2(C)[C@H]1CC[C@@]2(O)C#N)nc1ccccc14 (stereo partly drawn)
inactive: [7] | [2] | [3]
